Compounds without any hit were thinned out: in the full panel of roughly 79,000, 15% have a hit. A number with no mark means an inactive call. Active and inactive are the calls of the source. Cut-off read from the data, not from the text of the source: active = growth inhibition above about 70%; inactive = the rest.
Assay: NCI Yeast Anticancer Drug Screen. Data for the rad18 strain (AID 177)
Details: S. cerevisiae rad18 mutant growth inhibition, stronger effect = higher value
Description: Growth inhibition of yeast strains with defined genetic alterations is measured as a screen for potential anti-cancer activity. Selected strains with alterations in DNA damage repair or cell cycle control were exposed to compounds and growth inhibition was measured relative to vehicle treated controls. The strain used in this assay is rad18

SMILES	growth inhibition (at 1.2 µM) [%]	growth inhibition (at 3.7 µM) [%]	growth inhibition (at 11.0 µM)	growth inhibition (at 33.0 µM)	growth inhibition (at 100.0 µM)
Cc1cc(S(=O)(=O)Nc2nnc3cnc4ccccc4n23)c(S)cc1Cl	-6	-1	21%	14%	48%
CC(=O)OC1CCC2(C)C(=CC(C3C=C4CC(OC(C)=O)CCC4(C)C4=C3C3CC5OC6(CCC(C)CO6)C(C)C5C3(C)CC4)C3=C2CCC2(C)C3CC3OC4(CCC(C)CO4)C(C)C32)C1 (stereo not given)	-1	-3	-3%	8%	51%
O=C(O)C1CC(c2ccccc2)=NN1c1ccccc1 (stereo not given)	-38	-37	-12%	26%	96% (active)
CCOC1=C/C(=N\Nc2ccc([N+](=O)[O-])cc2)CCC1	4	8	30%	62%	55%
Cc1ccc2c(c1)C1(SC(C)C(=O)N1c1ccc(Cl)cc1)C(=O)N2 (stereo not given)	4	17	54%	97% (active)	98% (active)
CCOc1ccccc1N=Cc1c2ccccc2cc2ccccc12	-3	21	97% (active)	98% (active)	97% (active)
COc1ccc(C(NCCNC(c2ccc(OC)c(OC)c2)c2cc3c(cc2O)OCO3)c2cc3c(cc2O)OCO3)cc1OC (stereo not given)	-4	-4	8%	75% (active)	98% (active)
O=c1ssc(=Nc2ccccc2)n1-c1ccccc1	4	3	-1%	13%	47%
